Sampled rows, rich in hits. Any-hit rate of the full collection: about 2.5%.
Cruzain inh Det – cruzain (T. cruzi) inhibition with detergent. purified cruzain, Z-FR-AMC fluorescence, 0.01% Triton. Potency, µM, for the others: max response, negative = inhibition, hits mostly inhibitors. 0.43% of 200,000 active. AID 1478;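 further: plate controls were neutral wells for no effect and buffer without enzyme for full effect; nearly all actives have a fitted effect of over 40% in size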
Target sequence (P25779 123-467 limits assumed): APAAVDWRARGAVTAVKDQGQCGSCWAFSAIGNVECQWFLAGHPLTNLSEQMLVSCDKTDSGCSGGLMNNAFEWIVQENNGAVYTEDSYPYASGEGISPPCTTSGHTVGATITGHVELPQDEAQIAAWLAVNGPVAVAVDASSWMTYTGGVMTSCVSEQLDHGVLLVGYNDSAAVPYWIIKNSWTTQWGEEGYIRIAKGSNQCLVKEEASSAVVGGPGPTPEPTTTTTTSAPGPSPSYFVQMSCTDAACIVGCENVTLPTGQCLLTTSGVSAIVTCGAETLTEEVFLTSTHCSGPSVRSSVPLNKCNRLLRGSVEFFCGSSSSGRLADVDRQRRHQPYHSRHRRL
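Steps: dispense cruzain (1.5 nM final) in acetate buffer pH 5.5 with DTT and 0.01% Triton X-100; pin-transfer compounds; incubate 15 min RT; add Z-FR-AMC (2 uM final); read fluorescence every 30 s, using the 60 s intensity change.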
Cruzain noTriton – cruzain (T. cruzi) inhibition without detergent | purified cruzain, Z-FR-AMC fluorescence, no detergent | Potency, µM, for inactives: max response, negative = inhibition, actives largely listed as inhibitors | 2.3% of 200,000 active;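 further: plate controls were enzyme without inhibitor for no effect and buffer without enzyme for full effect; nearly all actives have a fitted effect of over 40% in size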
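Purified cruzain at 1.5 nM, pre-incubated 15 min with compound at room temperature in 100 mM sodium acetate pH 5.5, 5 mM DTT, 0.00005% Triton X-100. Reaction started with 2 uM Z-FR-AMC; AMC fluorescence increase over 60 s gives rate.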
Active calls of the source: *. The call rests on the fitted dose curve; in most records, active means well fitted curve in the direction sought with a large enough effect; inconclusive means small, poorly fitted or top-dose-only effect, or another doubt; inactive means no such curve, though single readings can be large; an effect the other way counts as inactive or inconclusive. Potency means the concentration at half of the fitted maximal effect.

Screening Cc1ccc(C(=O)Oc2cc(-c3ccc4c(c3)OCO4)cc(=O)c3c(C)oc(C)c23)cc1 returned Cruzain inh Det -6% and Cruzain noTriton inconclusive.
COc1ccc(Cn2ccc3nc(C)c(C(=O)N4CCN(c5ccccc5OC)CC4)cc3c2=O)cc1 was read as Cruzain inh Det -3% and Cruzain noTriton 25%.
Screening CCc1ccc(NS(=O)(=O)c2[nH]ncc2C(=O)OC)cc1 returned Cruzain inh Det 0% and Cruzain noTriton 7%.
Screening O=c1oc(-c2cccs2)nc2sc3c(c12)CCC3 returned Cruzain inh Det 1% and Cruzain noTriton 13µM*.
COc1cccc(-c2nc(NCc3ccccc3OC)c3ccccc3n2)c1 was read as Cruzain inh Det -1% and Cruzain noTriton 23%.
Screening CCC(=O)Nc1ccc(/C(C)=N\NC(=O)c2ccc(C)s2)cc1 returned Cruzain inh Det -6% and Cruzain noTriton -6%.
Cc1ccc(CNc2ncnc3c2cnn3-c2ccccc2)cc1 was read as Cruzain inh Det 5% and Cruzain noTriton 25µM*.
Cc1nnc(SCc2nc3ccccc3[nH]2)s1 was read as Cruzain inh Det -2% and Cruzain noTriton -1%.
`Clc1ccc(-c2nnc(SCc3ccon3)o2)c(Cl)c1` gave Cruzain inh Det -3% and Cruzain noTriton -2%.
`CCOC(=O)CSc1ncnc2c1sc1nc(N3CCOCC3)c3c(c12)CCCC3` gave Cruzain inh Det -5% and Cruzain noTriton -6%.
For Cc1oc(C)c2c(=O)cc(-c3ccc4c(c3)OCO4)cc(OC(=O)c3ccccc3Cl)c12 the results were Cruzain inh Det -2% and Cruzain noTriton -4%.
N#Cc1c(-c2ccccc2)cc(-c2ccccc2)nc1SCc1nnc(-c2ccccc2)o1 was read as Cruzain inh Det -1% and Cruzain noTriton 5µM*.
Screening COc1cc(C2=N/C(=C\c3ccccc3)C(=O)O2)cc(OC)c1OC returned Cruzain inh Det 3% and Cruzain noTriton -8%.
`O=C(/C=C/c1ccco1)NC(=S)Nc1nc(-c2ccc3ccccc3c2)cs1` gave Cruzain inh Det 2% and Cruzain noTriton 4µM*.
COc1ccc(OC)c(CCNC(=O)c2cc3cccc4c3n2CC(C)S4)c1 (stereo not drawn) was read as Cruzain inh Det -10% and Cruzain noTriton -29%.
For COc1cccc(-c2ccc(C#N)c(SCC(=O)NCCc3cccc(Cl)c3)n2)c1 the results were Cruzain inh Det -4% and Cruzain noTriton 32µM*.
Cc1oc2ncn(C)c(=O)c2c1C(=O)NCCCN(Cc1ccccc1)C(C)C was read as Cruzain inh Det 0% and Cruzain noTriton 6%.
`O=C(Nc1nnc(CCc2ccccc2)s1)c1cccs1` gave Cruzain inh Det 3% and Cruzain noTriton inconclusive.
For O=c1n(Cc2cccc(F)c2)c2ccccc2c2nc(-c3ccccc3)nn12 the results were Cruzain inh Det 0% and Cruzain noTriton -7%.
`CCN(CC)S(=O)(=O)c1ccc2c(c1)c(=O)c(C(=O)N1CCN(c3cc(C)ccc3C)CC1)cn2C` gave Cruzain inh Det -4% and Cruzain noTriton 11%.
For O=C(NC(C(=O)N/N=C/c1c2ccccc2cc2ccccc12)c1n[nH]c(=O)c2ccccc12)c1ccccc1 (stereo not drawn) the results were Cruzain inh Det 2% and Cruzain noTriton 13µM*.
COc1ccc(Cl)cc1NC(=O)c1nnn(Cc2cccc(C(F)(F)F)c2)c1N was read as Cruzain inh Det 2% and Cruzain noTriton 23%.
For COc1ccc(-c2csc(/C(C#N)=C/Nc3ccc4c(c3)OCCO4)n2)cc1 the results were Cruzain inh Det -4% and Cruzain noTriton 13µM*.
`COc1cc(OC)cc(C(=O)N/N=C/c2ccc(OC)c(COc3ccc4ccccc4c3)c2)c1` gave Cruzain inh Det -1% and Cruzain noTriton 7.9µM*.
Screening Nn1cnc2sc3c(c2c1=O)CCC3 returned Cruzain inh Det 0% and Cruzain noTriton 1%.
`Cc1ccc(CNC(=O)CCCCn2c(=O)c3ccccc3n(Cc3ccc(C)cc3)c2=O)cc1` gave Cruzain inh Det 0% and Cruzain noTriton 1%.
`CC(=O)c1ccc(NC(=O)CC(c2cccs2)N2Cc3ccccc3C2=O)cc1` (stereo not drawn) gave Cruzain inh Det -1% and Cruzain noTriton 3%.
For CC1=C(C(=O)Nc2ccccc2)C(c2ccccc2)n2nc(-c3ccco3)nc2N1 (stereo not drawn) the results were Cruzain inh Det -3% and Cruzain noTriton 24%.
O=C(Oc1ccc(N(Cc2cccs2)C2=NS(=O)(=O)c3ccccc32)cc1)c1ccccc1 was read as Cruzain inh Det 2% and Cruzain noTriton inconclusive.
`CC(C)CNC(=O)COC(=O)CNC(=O)c1cc(Cl)cc([N+](=O)[O-])c1` gave Cruzain inh Det 10µM* and Cruzain noTriton 7.9µM*.
Screening Fc1ccc(CSc2ncnc3c2oc2ccccc23)cc1 returned Cruzain inh Det -3% and Cruzain noTriton 0%.
For COc1cccc(CNC(=O)c2cc(S(=O)(=O)N3CCCCC3)c[nH]2)c1 the results were Cruzain inh Det -3% and Cruzain noTriton 4%.
`CCc1ccc(S(=O)(=O)Nc2cccc(-c3ccc(N4CCCCC4)nn3)c2)s1` gave Cruzain inh Det -3% and Cruzain noTriton inconclusive.
For O=C1c2ccccc2-c2onc3c(Oc4ccccc4)cc(O)c1c23 the results were Cruzain inh Det -2% and Cruzain noTriton 20µM*.
For CC1Cc2ccccc2N1C(=O)CSc1nc2ccc(NC(=O)COc3ccccc3)cc2s1 (stereo not drawn) the results were Cruzain inh Det -1% and Cruzain noTriton 7%.
`COC(=O)c1nn(-c2ccccc2)c(Cl)c1/C=N/OCc1ccc(Cl)cc1Cl` gave Cruzain inh Det -3% and Cruzain noTriton 2%.
For CCOc1cc(/C=C(/C#N)c2nc3ccccc3[nH]2)ccc1Oc1ccc([N+](=O)[O-])cn1 the results were Cruzain inh Det -4% and Cruzain noTriton -8%.
Screening COc1ccc([N+](=O)[O-])cc1NC(=O)Nc1ccccc1 returned Cruzain inh Det -8% and Cruzain noTriton 0%.
COc1cccc(CNC(=O)CCc2nnc3n(CC(C)C)c(=O)c4ccccc4n23)c1 was read as Cruzain inh Det 1% and Cruzain noTriton 3%.
O=C1/C(=C\c2ccccn2)SC(=S)N1Nc1ncc(C(F)(F)F)cc1Cl was read as Cruzain inh Det 13µM* and Cruzain noTriton 6%.
For CCn1nc([N+](=O)[O-])c(C(C#N)c2nc3cc(C(F)(F)F)ccc3s2)c(Cl)c1=O (stereo not drawn) the results were Cruzain inh Det 22µM* and Cruzain noTriton inconclusive.
For CCOC(=O)C1(C)C=C(Nc2ccc(OC)cc2)C(=O)N1c1ccc(OC)cc1 (stereo not drawn) the results were Cruzain inh Det 6% and Cruzain noTriton 16µM*.
Screening COc1cccc(N2CCN(c3ncc4c(n3)CCN(Cc3ccc(Br)cc3)C4)CC2)c1 returned Cruzain inh Det -4% and Cruzain noTriton -21%.
For O=C(Nc1c(C(=O)Nc2ccc(F)cc2)oc2ccccc12)c1cc2ccccc2o1 the results were Cruzain inh Det -2% and Cruzain noTriton 13µM*.
`CCOc1ccc(C(c2c(O)cc(C)n(CCOC)c2=O)N2CCN(c3ccccc3F)CC2)cc1` (stereo not drawn) gave Cruzain inh Det 1% and Cruzain noTriton inconclusive.
